Several values for one entry are separate records, joined by “and”; a condition that tells them apart may be missing. Identical values can stand only once. Among all 5,500 compounds or so, about 2,000 (36%) were called active. About 18% were inconclusive and are not listed. Rule as the data show it: active = normalized growth mostly below about 0.91 (no sharp cut-off); inconclusive = no clear call, values can overlap the other calls; inactive = mostly above about 0.92. The list shows a part of the results.
Test: chemical genetic growth profiling, strain panel (AID 1159580);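 also: tested at 20 µM; growth read once vehicle control cultures reached saturation at 30 °C; 1 = growth at the plate median or of vehicle wells; lower values mean less growth of the strain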
Conditions: S. cerevisiae deletion strains, growth OD

Measured: normalized growth

CCCN1C[C@H](CSC)C[C@@H]2c3cccc4[nH]cc(c34)C[C@H]21
inactive: locus YAL013W, strain DEP1, hits give low values 0.997 | locus YAL021C, strain ccr4, hits give low values 0.978 | locus YAL026C, strain drs2, hits give low values 1.02 | locus YAL030W, strain snc1, hits give low values 1.02 | locus YBL061C, strain skt5, hits give low values 1.01 | locus YBR009C, strain hhf1, hits give low values 1.02 | locus YBR021W, strain FUR4, hits give low values 0.965 | locus YBR023C, strain chs3, hits give low values 0.998 | locus YBR171W, strain sec66, hits give low values 1.02 | locus YBR229C, strain ROT2, hits give low values 1 | locus YBR231C, strain swc5, hits give low values 1.01 | locus YBR279W, strain paf1, hits give low values 0.996 | locus YCL011C, strain gbp2, hits give low values 1.02 | locus YCL016C, strain dcc1, hits give low values 1.01 | locus YCL029C, strain bik1, hits give low values 1.02 | locus YCL069W, strain vba3, hits give low values 1.01 | locus YCR088W, strain abp1, hits give low values 1.01 | locus YDL005C, strain med2, hits give low values 0.994 | locus YDL035C, strain GPR1, hits give low values 0.992 | locus YDL040C, strain nat1, hits give low values 0.996 | locus YDL074C, strain BRE1, hits give low values 0.975 | locus YDL101C, strain DUN1, hits give low values 0.992 | locus YDL134C, strain PPH21, hits give low values 1.01 | locus YDL185W, strain tfp1, hits give low values 1.02 | locus YDL192W, strain arf1, hits give low values 1.02 | locus YDR001C, strain nth1, hits give low values 1.01 | locus YDR069C, strain doa4, hits give low values 0.994 | locus YDR101C, strain arx1, hits give low values 1 | locus YDR137W, strain rgp1, hits give low values 1.1 | locus YDR150W, strain NUM1, hits give low values 0.989 | locus YDR159W, strain sac3, hits give low values 0.989 | locus YDR162C, strain NBP2, hits give low values 0.97 | locus YDR195W, strain ref2 1.03 | locus YDR297W, strain sur2, hits give low values 1.01 | locus YDR318W, strain mcm21, hits give low values 1.03 | locus YDR334W, strain swr1, hits give low values 1.02 | locus YDR335W, strain msn5, hits give low values 1.02 | locus YDR388W, hits give low values 1.02 | locus YDR392W, strain spt3, hits give low values 1.02 | locus YDR502C, strain sam2, hits give low values 1.01 | locus YEL003W, strain gim4, hits give low values 1.01 | locus YEL037C, strain rad23, hits give low values 1.01 | locus YEL061C, strain CIN8 (second series), hits give low values 1.02 | locus YEL061C, strain CIN8, hits give low values 0.999 | locus YER015W, strain faa2, hits give low values 1.01 | locus YER016W, strain bim1, hits give low values 1.02 | locus YER110C, hits give low values 1.02 | locus YER111C, strain swi4, hits give low values 1.01 | locus YER155C, strain BEM2 (second series), hits give low values 0.999 | locus YER155C, strain BEM2, hits give low values 1 | locus YER167W, strain BCK2, hits give low values 1 | locus YFR010W, strain ubp6, hits give low values 0.987 | locus YGL078C, strain dbp3, hits give low values 1.01 | locus YGL086W, strain mad1, hits give low values 1.02 | locus YGL167C, strain pmr1, hits give low values 1.02 | locus YGL173C, strain kem1, hits give low values 1 | locus YGL227W, strain vid30, hits give low values 1.01 | locus YGL240W, strain doc1, hits give low values 0.991 | locus YGL248W, strain PDE1, hits give low values 0.998 | locus YGL253W, strain hxk2, hits give low values 1.01 | locus YGR078C, strain PAC10, hits give low values 0.988 | locus YGR135W, strain pre9, hits give low values 0.985 | locus YGR229C, strain SMI1, hits give low values 0.984 | locus YGR252W, strain gcn5, hits give low values 1.06 | locus YHR013C, strain ard1, hits give low values 1 | locus YHR027C, strain rpn1, hits give low values 1.02 | locus YHR030C, strain SLT2, hits give low values 1.01 and 1.02 | locus YHR079C, strain IRE1 (second series), hits give low values 1.01 | locus YHR079C, strain IRE1, hits give low values 1.04 | locus YHR094C, strain hxt1, hits give low values 1.02 | locus YHR129C, strain ARP1, hits give low values 1 | locus YHR142W, strain chs7, hits give low values 1.02 | locus YHR200W, strain rpn10, hits give low values 1.01 | locus YIL066C, strain RNR3, hits give low values 1.01 | locus YIL073C, strain SPO22, hits give low values 1.08 | locus YIL125W, strain kgd1, hits give low values 1 | locus YIR030C, strain dcg1, hits give low values 1.01 | locus YJL092W, strain hpr5, hits give low values 1.01 | locus YJL095W, strain BCK1 (second series), hits give low values 1.01 | locus YJL095W, strain BCK1, hits give low values 0.975 and 1.04 | locus YJL115W, strain asf1, hits give low values 1.02 | locus YJL129C, strain trk1, hits give low values 1.03 | locus YJL134W, strain LCB3, hits give low values 0.993 | locus YJL154C, strain vps35, hits give low values 1.01 | locus YJL164C, strain tpk1, hits give low values 1.01 | locus YJL166W, strain qcr8, hits give low values 1.01 | locus YJL168C, strain set2, hits give low values 1.03 | locus YJL187C, strain SWE1 (second series), hits give low values 1 | locus YJR043C, strain POL32, hits give low values 1 | locus YJR066W, strain TOR1, hits give low values 0.985 | locus YJR075W, strain HOC1, hits give low values 0.98
